# Measured values reported in the supplement of paper PMC8253809.
# Assays:
# Assay in all cases: growth inhibition (% activity, log2 RLU normalised to DMSO / staurosporine); higher = more growth inhibition
# Conditions in all cases: 33 µM
# DIPGX29 = test system: DIPGX29 (H3.3 K27M diffuse intrinsic pontine glioma line)
# In short: (§1)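 pHGG cell lines and H9-derived neural stem cells were grown on Geltrex-coated 384-well plates. Approved drugs were added by pin tool at a single final concentration of about 33 μM, in triplicate, for 7 days at 37 °C, 5% CO2. CellTiter-Glo luminescence was log2-transformed and normalised per plate to % activity between solvent and positive control wells. The growth-inhibition value is the median over replicates.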
# DIPGX37 = test system: DIPGX37 (H3.3 K27M diffuse intrinsic pontine glioma line)
# In short: as §1
# DIPGX7 = test system: DIPGX7 (H3.3 K27M diffuse intrinsic pontine glioma line)
# In short: as §1
# DIPGX9 = test system: DIPGX9 (diffuse intrinsic pontine glioma line)
# In short: as §1
# HGGX39 = test system: HGGX39 (paediatric high-grade glioma line)
# In short: as §1
# HGGX6 = test system: HGGX6 (H3.3 G34R paediatric high-grade glioma line)
# In short: as §1
# HNSC = test system: HNSC
# In short: as §1
# SUDIPGIV = test system: SUDIPGIV (diffuse intrinsic pontine glioma line)
# In short: as §1
# SUDIPGVI = test system: SUDIPGVI (diffuse intrinsic pontine glioma line)
# In short: as §1
# SUDIPGXIII = test system: SUDIPGXIII (diffuse intrinsic pontine glioma line)
# In short: as §1
SMILES,growth inhibition (DIPGX29) [%],growth inhibition (DIPGX37) [%],growth inhibition (DIPGX7) [%],growth inhibition (DIPGX9) [%],growth inhibition (HGGX39) [%],growth inhibition (HGGX6) [%],growth inhibition (HNSC) [%],growth inhibition (SUDIPGIV) [%],growth inhibition (SUDIPGVI) [%],growth inhibition (SUDIPGXIII) [%]
O=C(CCCN1CCC(O)(c2ccc(Cl)cc2)CC1)c1ccc(F)cc1,0.532,0.49,2.11,2.82,5.5,1.74,2.33,2.23,0.854,1.18
CCc1oc2ccccc2c1C(=O)c1cc(Br)c(O)c(Br)c1,-0.0876,0.798,-0.0754,-1.64,-0.416,0.0697,-1.55,-0.229,0.671,2.79
Nc1nc(CC(=O)Nc2ccc(CCNC[C@H](O)c3ccccc3)cc2)cs1,0.527,0.899,-0.176,0.63,1.04,-0.0848,-1.35,-0.627,0.0605,0.226
Cn1c(=O)c2[nH]cnc2n(C)c1=O,-2.13,0.51,-0.294,-0.0831,-0.447,0.444,-5.61,-0.366,-2.69,-1.98
O=C(O)C(=O)O.[NH-]C1CCCCC1[NH-].[Pt+2] (stereo not given),-0.101,2.05,-0.541,7.2,-0.76,1.66,1.98,-1.88,0.474,1.07
O=S(=O)(O)Oc1ccc(C(c2ccc(OS(=O)(=O)O)cc2)c2ccccn2)cc1,-1.54,-1.27,-2.88,-1.22,-0.859,-1.53,-1.57,-2.15,-2.91,0.476
NC[C@H](O)c1ccc(O)c(O)c1,1.26,2.54,0.579,1.67,3.45,1.96,-0.629,1.37,3.2,1.73
NCCS,-2.8,-1.3,-0.687,-1.29,-2.78,-3.18,0.969,-2.89,-5.68,0.354
CO[C@H]1C[C@@H]2CC[C@@H](C)[C@@](O)(O2)C(=O)C(=O)N2CCCC[C@H]2C(=O)O[C@H]([C@H](C)C[C@@H]2CC[C@@H](OCCO)[C@H](OC)C2)CC(=O)[C@H](C)/C=C(\C)[C@@H](O)[C@@H](OC)C(=O)[C@H](C)C[C@H](C)/C=C/C=C/C=C/1C,4.26,2.47,3.53,14,8.9,7.45,7.71,1.16,10.5,1.36
Nc1nccs1,-0.162,1.62,-0.134,1.18,-0.0642,-1.25,5.02,0.246,1.08,0.0518
C=CCNC(N)=S,-0.199,0.393,-0.932,-0.168,1.56,1.43,-1.32,-1.24,-2.19,-0.232
CSc1ccc2c(c1)N(CCC1CCCCN1C)c1ccccc1S2 (stereo not given),1.58,0.408,-0.0552,-0.344,2.69,-0.282,7.39,0.193,-0.552,0.0949
CCC(=O)NCC[C@@H]1CCc2ccc3c(c21)CCO3,-0.665,-0.134,1.26,0.325,1.29,-0.174,3.01,0.00903,1.36,0.726
C=C[C@]1(C)C[C@@H](OC(=O)CSC(C)(C)CNC(=O)[C@H](N)C(C)C)[C@]2(C)[C@H](C)CC[C@]3(CCC(=O)[C@H]32)[C@@H](C)[C@@H]1O,2.79,0.213,4.74,1.8,20.9,4.36,15.7,29.9,1.61,46.4
CC(=O)[C@H]1CC[C@H]2[C@@H]3C=CC4=CC(=O)CC[C@@]4(C)[C@@H]3CC[C@]12C,-0.886,4.22,-0.136,0.45,1.86,-2.88,6.39,2.11,0.865,-1.05
CCOC(=O)C1=C(C)NC(C)=C(C(=O)OC)C1c1cccc([N+](=O)[O-])c1 (stereo not given),-2.41,0.972,1.75,-2.12,0.389,-2.9,37.3,-0.292,-8.45,2.39
O=C1c2c(O)ccc(O)c2C(=O)c2c(NCCNCCO)ccc(NCCNCCO)c21,62.2,58.9,59.1,55.9,61.6,59,62.7,59.9,35.8,39.8
N=C(N)c1ccc2cc(OC(=O)c3ccc(N=C(N)N)cc3)ccc2c1,-0.193,-3.07,-0.0416,-0.893,-0.167,1.06,2.26,1.8,0.556,-0.295
Nc1cccc2c1C(=O)N(C1CCC(=O)NC1=O)C2=O (stereo not given),0.275,2,0.718,-0.934,-1.86,-0.402,0.283,-0.313,0.743,-1.19
CC(C)c1nc(N(C)S(C)(=O)=O)nc(-c2ccc(F)cc2)c1C=CC(O)CC(O)CC(=O)O (stereo not given),7.07,-1.35,16.7,4.14,24.4,15.9,73.3,21.5,-6.26,17
CCCCCCCCCCCC[N+](C)(C)CCOc1ccccc1,59,58.8,53.9,57.2,62.1,56.8,55.6,55.7,63.2,70.1
COC(=O)C1=C(C#N)NC(C)=C(C(=O)OC(C)C)C1c1cccc([N+](=O)[O-])c1 (stereo not given),-1.9,-0.628,-0.445,-1.03,-1.34,-3.12,5,-1.37,-1.47,1.7
